The list is not random: actives were taken first. Their share in the collection is about 12%.
G9a block – inhibitors of human histone lysine methyltransferase G9a. Potency, µM (top dose mostly 102 µM), for inactives: at the highest dose activity, negative = inhibition, actives largely listed as inhibitors. G9a H3K9 monomethylation, AlphaScreen, 2 h. Q96KQ7. hit rate 8.8% among 350,000; also: % is scaled to controls: 0 for no effect and ±100 for the full control effect; nearly all actives have a fitted effect of over 75% in size
Target sequence (Q96KQ7 913-1193 limits assumed): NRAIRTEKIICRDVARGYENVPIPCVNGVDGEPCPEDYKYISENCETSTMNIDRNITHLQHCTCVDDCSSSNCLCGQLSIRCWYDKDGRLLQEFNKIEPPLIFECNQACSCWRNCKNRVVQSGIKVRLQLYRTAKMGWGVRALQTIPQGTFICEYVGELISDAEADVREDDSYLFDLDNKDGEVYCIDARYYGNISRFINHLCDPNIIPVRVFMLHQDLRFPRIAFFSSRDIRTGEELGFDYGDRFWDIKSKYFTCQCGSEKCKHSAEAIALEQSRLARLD
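Readings reflect AlphaScreen signal from monomethyl-H3K9 antibody detection. HMT at 20 nM; substrate b-H3K9 500 nM; cofactor SAM 20 uM; 2 h RT reaction; compounds tested as titrations in qHTS with 15 min preincubation.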
JMJD2A Tudor inh – JMJD2A Tudor domain (human) inhibition; Potency, µM (doses to about 114 µM), inactives show at the top dose activity change, negative = inhibition, actives largely listed as inhibitors; AlphaScreen JMJD2A-Tudor / H3K4me3 peptide binding; hit rate 4.4% among 390,000; also: % is scaled to controls: 0 for no effect and ±100 for the full control effect; nearly all actives have a fitted effect of over 50% in size
Sfp inh – Sfp phosphopantetheinyl transferase inhibition; Potency, µM, without a hit: largest response in the series, negative = inhibition, most hits filed as inhibitors; Biochemical Sfp PPTase activity, qHTS; AID 1490; hit rate 3.5% among 310,000;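 also: the enzyme is Sfp with the accession as filed and its product quenches rhodamine fluorescence; 0% = enzyme reaction without inhibitor and -100% = no enzyme wells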
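Reaction rates are the 30-min fluorescence difference (ex 525, em 598 nm) in wells containing 15 nM Sfp, 5 uM rhodamine-CoA and 12.5 uM BHQ-2-YbbR at pH 7.6 with 10 mM MgCl2.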
BAZ2B block – inhibitors of human BAZ2B bromodomain; Potency, µM (series often up to 114 µM), inactives show at the top dose activity change, negative = inhibition, actives largely listed as inhibitors; AlphaScreen BAZ2B-H3K14Ac peptide displacement; hit rate 4.4% among 360,000; also: % is scaled to controls: 0 for no effect and ±100 for the full control effect; nearly all actives have a fitted effect of over 60% in size
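Protein-peptide AlphaScreen: BAZ2B 50 nM, b-H3K14Ac 50 nM, 1x PBS pH 7.4 + 0.01% Tween-20. Preincubation 30 min RT; cpd 30 min RT (top 110 uM); beads 20 min RT, light-protected.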
PLK1 PBD inh – blocks phosphopeptide binding to human PLK1 polo-box domain; P53350; Plk1 PBD binding of FITC phosphopeptide, fluorescence polarization; Potency, µM, without a hit: max response, negative = inhibition, hits mostly inhibitors; hit rate 2.8% among 360,000; AID 720504; also: series mostly up to about 57 µM; % is scaled to controls: 0 for no effect and ±100 for the full control effect; nearly all actives have a fitted effect of over 65% in size
HP1b chromo inh – blocks HP1-beta chromodomain binding to methylated histone tails | P83916 | hit rate 0.56% among 390,000 | Potency, µM (top dose mostly 114 µM), for inactives: at the top dose activity change, negative = inhibition, hits mostly inhibitors | AlphaScreen HP1-beta / biotin-H3K9me3 peptide binding | AID 540317; also: nearly all actives have a fitted effect of over 70% in size
Target sequence (P83916 whole entry, looked up): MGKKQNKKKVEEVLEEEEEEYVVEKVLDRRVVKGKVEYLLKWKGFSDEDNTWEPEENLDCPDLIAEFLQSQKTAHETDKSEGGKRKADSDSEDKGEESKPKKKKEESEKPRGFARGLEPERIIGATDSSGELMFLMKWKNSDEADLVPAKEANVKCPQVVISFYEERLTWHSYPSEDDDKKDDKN
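HP1-beta protein (50 nM final) preincubated 30 min at room temperature with biotinylated H3(1-18)K9me3 peptide (50 nM) in PBS pH 7.4, 0.01% Tween-20, then compound added for 30 min. AlphaScreen streptavidin donor/nickel chelate acceptor beads (10 ug/mL final), 30 min dark, luminescence read.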
* hit, by the source's call; ! = repeats disagree; [ ] = remark or other dose. Calls follow the shape of the dose curve; as a rule, active = well fitted curve in the direction sought with a large enough effect; inconclusive = small, poorly fitted or top-dose-only effect, or another doubt; inactive = no such curve, though single readings can be large; an effect the other way counts as inactive or inconclusive. Potency is read from the fitted curve at half-maximal effect.

For Cc1cccc(N2N=C(C(=O)N3Cc4ccccc4CC3C(N)=O)CCC2=O)c1 (stereo not given) the results were JMJD2A Tudor inh -11.4%, PLK1 PBD inh 0.2% and HP1b chromo inh 43.9%.
`COc1ccc(/C=N/NC(=S)Nc2c(C)n(C)n(-c3ccccc3)c2=O)cc1OC` gave JMJD2A Tudor inh -6.4%, Sfp inh 44.7µM*, BAZ2B block -3.1%, PLK1 PBD inh -0.5% and HP1b chromo inh 23.2%.
`CCCCC(=O)Nc1ncc([N+](=O)[O-])s1` gave G9a block inconclusive, JMJD2A Tudor inh -15.2%, Sfp inh 12.6%, BAZ2B block -38.3%, PLK1 PBD inh -7.7% and HP1b chromo inh 3.2%.
`S=c1[nH]nc(-c2ccco2)n1/N=C/c1ccccc1Cl` gave G9a block 1.41µM*, JMJD2A Tudor inh 31.6µM*, Sfp inh inconclusive, BAZ2B block 1.4%, PLK1 PBD inh -4.3% and HP1b chromo inh 21.7%.
`CC(=O)N1CCc2c(sc(NC(=O)c3ccc([N+](=O)[O-])o3)c2C#N)C1` gave G9a block 2.82µM*, JMJD2A Tudor inh inconclusive, Sfp inh 10µM*, BAZ2B block 56.2µM*, PLK1 PBD inh 23.8µM* and HP1b chromo inh inconclusive.
`c1csc(C2=Nn3c(nnc3-c3ccncc3)SC2)c1` gave G9a block -13.8%[0.501 µM], JMJD2A Tudor inh -27.2%, Sfp inh inconclusive, BAZ2B block inconclusive, PLK1 PBD inh 26.7µM* and HP1b chromo inh -14.6%.
For O=C(NCc1ccccc1F)C(=O)NCC(c1ccco1)S(=O)(=O)c1ccccc1 (stereo not given) the results were G9a block -10.1%[59 µM], JMJD2A Tudor inh -9.1%, BAZ2B block -4.7% and HP1b chromo inh 23.7%.
`CC(=O)Nc1nnc2n1CCS2` gave G9a block 14.1µM*, JMJD2A Tudor inh 22.4µM*, BAZ2B block -4.3% and HP1b chromo inh -7.7%[57 µM].
For CCC(c1nnnn1Cc1ccccc1)N(Cc1ccccc1)Cc1cc2cc(C)ccc2[nH]c1=O (stereo not given) the results were JMJD2A Tudor inh -10.8%[57.1 µM] and HP1b chromo inh -3.4%[57 µM].
`COc1ccccc1N1C(=O)c2cccc3c(N(C)CCO)ccc(c23)C1=O` gave G9a block 11.4%, JMJD2A Tudor inh 11.6%, Sfp inh 9.0%, BAZ2B block 4.2%, PLK1 PBD inh -19.6% and HP1b chromo inh 60.8%.
Screening O=C(COc1cccnc1[N+](=O)[O-])Nc1c(Cl)cccc1Cl returned JMJD2A Tudor inh -15.9%, PLK1 PBD inh -8.3% and HP1b chromo inh 10.7%[57 µM].
Screening COc1ccc(N(Cc2cc3ccc(C)cc3[nH]c2=O)C(=O)c2ccco2)cc1 returned G9a block 70.8µM*, JMJD2A Tudor inh -1.1%, Sfp inh inconclusive, BAZ2B block 12.3%, PLK1 PBD inh -7.4% and HP1b chromo inh 34.2%.
Screening COCCSc1nnc(NC(=O)CSCc2ccccc2)s1 returned G9a block 14.1µM*, JMJD2A Tudor inh -10.4%, Sfp inh 15.4%, BAZ2B block 0.9%, PLK1 PBD inh -26.8% and HP1b chromo inh 37.7%.
For CCOC(=O)c1c(NC(=O)COc2ccc(Cl)cc2C)sc2c1CCCCC2 the results were G9a block 6.31µM*, JMJD2A Tudor inh -19.6%, BAZ2B block -6.1% and HP1b chromo inh inconclusive.
For COc1ccc(C2=Nc3ccccc3N(C(=O)c3ccc(C(F)(F)F)cc3)C2C(=O)Nc2c(C)cccc2C)cc1 (stereo not given) the results were PLK1 PBD inh -0.4%.
CCOC(=O)c1ccc2c(c1)nc(SC/C(O)=C(\C#N)c1nc3ccccc3[nH]1)n2CC was read as G9a block 50.1µM*, JMJD2A Tudor inh -29.0%, Sfp inh 17.9%, BAZ2B block -2.4%, PLK1 PBD inh -7.1% and HP1b chromo inh 27.6%.
For CN(C)CCC[C@@]1(c2ccc(F)cc2)OCc2cc(C#N)ccc21 the results were G9a block 17.0%[59 µM], JMJD2A Tudor inh 35.5µM*, Sfp inh 12.6%, PLK1 PBD inh -3.2% and HP1b chromo inh inconclusive.
For COc1cccc(CN2C(=NC(=O)C3CCCO3)SC3CS(=O)(=O)CC32)c1 (stereo not given) the results were PLK1 PBD inh -5.9%.
Screening O=C(NNC(=S)Nc1ccccc1)c1cc(-c2cccnc2)nc2ccccc12 returned G9a block 15.8µM*, JMJD2A Tudor inh -23.4%, Sfp inh 0.8%, BAZ2B block -19.9%, PLK1 PBD inh -13.8% and HP1b chromo inh -6.0%.
`Cc1cc(C)n2c(SCC(=O)Nc3ccc(F)cc3)nnc2n1` gave G9a block 11.2µM*, JMJD2A Tudor inh -2.4%, Sfp inh 15.8µM*, BAZ2B block -2.1%, PLK1 PBD inh 21.2µM* and HP1b chromo inh inconclusive.
Screening CCOc1ccc(NC(=O)Cn2sc3nc(C)cc(C)c3c2=O)cc1 returned G9a block 0.282µM*, JMJD2A Tudor inh 0.891µM*, Sfp inh 2.82µM*, BAZ2B block -37.0%, PLK1 PBD inh 0.947µM* and HP1b chromo inh 5.62µM*.
For Cc1ccc(CSc2nnc(-c3cccnc3)n2N)cc1 the results were G9a block 22.3%[59 µM], JMJD2A Tudor inh -4.5%, Sfp inh 26.1%, BAZ2B block 6.7%, PLK1 PBD inh -3.8% and HP1b chromo inh 36.4%.
`Nc1ccc2nc(CCCO)[nH]c2c1` gave G9a block 28.2µM*, JMJD2A Tudor inh -9.5%, Sfp inh 4.1%, BAZ2B block 50.1µM*, PLK1 PBD inh 2.9% and HP1b chromo inh 33.8%.
Screening CCc1ccc(NCc2cc3ccc(OC)cc3n(CC(=O)Nc3c(C)cc(C)cc3C)c2=O)cc1 returned G9a block -5.2%[59 µM], JMJD2A Tudor inh -13.1%, BAZ2B block -6.3% and HP1b chromo inh 3.5%.
`CCCNc1ncccc1C(N)=O` gave G9a block -7.7%, JMJD2A Tudor inh -1.9%, Sfp inh 15.2%, BAZ2B block 6.9%, PLK1 PBD inh -6.6% and HP1b chromo inh 10.8%.
For Cc1cccc(NC(=S)N2CCn3cccc3C2c2cccnc2)c1 (stereo not given) the results were G9a block 50.1µM*, JMJD2A Tudor inh -29.6%, Sfp inh 1.2%, BAZ2B block inconclusive, PLK1 PBD inh -9.7% and HP1b chromo inh -10.3%.
`COc1ccc(N2CC(O)=C(c3nc(-c4ccc(Br)cc4)cs3)C2=N)cc1` gave G9a block 4.6%, JMJD2A Tudor inh -9.5%, Sfp inh 23.6%, BAZ2B block -13.9%, PLK1 PBD inh -2.1% and HP1b chromo inh 28.6%.
Screening COCc1nnc(NC(=O)CCc2ccc(OC)cc2)s1 returned JMJD2A Tudor inh 6.1%, Sfp inh 5.9%, BAZ2B block -10.2%, PLK1 PBD inh 2.4% and HP1b chromo inh 49.8%.

Bioassay records deposited in PubChem by National Center for Advancing Translational Sciences (NCATS).
